Experimental data reported in PubChem BioAssay AID1903 (Southern Research Specialized Biocontainment Screening …, 2009).
The campaign covered roughly 310,000 compounds. About 1,200 (0.39%) were called active. No rule for the calls is given here. Only a sample is shown. Entries with a potency or affinity are not part of this list.

What follows are compounds tested against Large T antigen (Simian virus 40) (UniProt P03070) (assay: SV40 large T antigen inhibitors, biochemical (AID 1903)). Conditions: SV40 large T antigen ATPase/helicase inhibition assay; at 20 µM; stronger effect = higher value.
Sequence of Large T antigen (Simian virus 40) (P03070 whole entry, looked up): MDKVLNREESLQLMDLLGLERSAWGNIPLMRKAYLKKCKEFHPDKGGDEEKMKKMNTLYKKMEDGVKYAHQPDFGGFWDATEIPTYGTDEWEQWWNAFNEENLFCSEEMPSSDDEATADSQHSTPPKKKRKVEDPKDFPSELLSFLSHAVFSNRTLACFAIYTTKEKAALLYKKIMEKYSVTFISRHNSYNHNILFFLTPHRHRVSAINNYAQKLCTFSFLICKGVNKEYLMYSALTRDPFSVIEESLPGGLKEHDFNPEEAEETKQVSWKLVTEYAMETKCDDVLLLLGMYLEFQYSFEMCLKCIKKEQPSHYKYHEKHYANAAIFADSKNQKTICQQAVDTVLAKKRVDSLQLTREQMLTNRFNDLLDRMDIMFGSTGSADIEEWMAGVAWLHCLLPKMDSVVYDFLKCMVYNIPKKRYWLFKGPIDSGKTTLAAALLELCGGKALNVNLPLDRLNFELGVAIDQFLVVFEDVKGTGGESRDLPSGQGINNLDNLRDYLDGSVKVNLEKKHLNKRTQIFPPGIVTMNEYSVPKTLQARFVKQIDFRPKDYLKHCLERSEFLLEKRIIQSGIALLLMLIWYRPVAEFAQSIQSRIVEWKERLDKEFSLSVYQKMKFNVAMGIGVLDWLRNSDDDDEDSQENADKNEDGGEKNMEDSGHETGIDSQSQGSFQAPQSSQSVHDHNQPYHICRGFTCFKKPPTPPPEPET

inhibition, inactive:
COCCN=C1Sc2nc3ccc(C)cc3cc2CN1Cc1ccco1 19.9%
Cc1cccc2cc3c(nc12)SC(=NCC1CCCO1)N(Cc1ccco1)C3 (centres undefined) 26%
Cc1ccnc(Nc2nc(-c3ccc(O)c(O)c3)cs2)c1 32.9%
Cc1csc(Nc2cccc3ccccc23)n1 11.9%
Oc1ccc(-c2csc(Nc3ncccn3)n2)cc1 6.13%
Cc1ccc(Nc2nc(-c3ccc(F)cc3)cs2)nc1 9.89%
c1ccc(-c2csc(Nc3ncccn3)n2)cc1 0.05%
Oc1ccc(-c2csc(Nc3ccccn3)n2)cc1 22.2%
Cc1cccc(Nc2nc(-c3ccc(O)c(O)c3)cs2)n1 30.3%
c1ccc(-c2csc(Nc3ccccn3)n2)cc1 9.23%
Cc1c(/C(Cc2ccccc2)=N/O)c2ccccc2n1C 15.5%
COc1ccccc1N(Cc1ccccc1)S(=O)(=O)c1cccc(C(=O)Nc2cc(C)ccn2)c1 11.2%
O=C(Nc1ccc2c3c(cccc13)CC2)c1ccc(Br)o1 -1.82%
O=C(COC(=O)c1cc(S(=O)(=O)N2CCOCC2)ccc1Cl)Nc1ccc2c(c1)OCO2 -0.55%
O=C(Cn1nnc2ccccc21)NC1CCCCC1 7.66%
CC(C(N)=O)N1c2cccc3cccc(c23)S1(=O)=O (centres undefined) 5.84%
Cc1cc(C)c(OCC(=O)Nc2ccccn2)c([N+](=O)[O-])c1 4.36%
COCCCNC(=O)c1ccc2c(=O)n(Cc3ccc(OC)cc3)c(=O)[nH]c2c1 17.4%
COc1ccc(CCNC(=O)CNC(=O)Cn2cnc3sc(C)c(C)c3c2=O)cc1OC -8.68%
COc1ccc(Nc2ccc(Nc3ccc(OC)cc3)nn2)cc1 10.9%
COc1ccc(Nc2c(C)cccc2C)cc1 -1.03%
O=C(O)CC1c2ccccc2CCN1S(=O)(=O)c1ccccc1 (centres undefined) 16.2%
CCOCCc1nnc(NC(=O)Cc2ccc(Br)cc2)s1 4.12%
O=C(Cc1n[nH]c(=O)[nH]c1=O)N/N=C/c1cccc(O)c1 9.95%
Cc1ccc(Oc2nc3ccccc3n3c(C)nnc23)c(C)c1 1.35%
CCN(CC(=O)NC(=O)NC1CCCC1)Cc1ccccc1 14.2%
Cc1ccc(-c2nc3cnccn3c2Nc2ccc3c(c2)OCO3)cc1 25.3%
c1cn2c(Nc3ccc4c(c3)OCCO4)c(-c3ccc(N4CCOCC4)cc3)nc2cn1 29.1%
COc1cc(-c2nc3cnccn3c2Nc2ccc(C)cc2)ccc1O 37%
COc1ccc(-c2nc3cnccn3c2Nc2ccc3c(c2)OCO3)cc1 21.4%
c1ccc(-c2nc3cnccn3c2Nc2ccc3c(c2)OCCO3)cc1 9.23%
Clc1ccc(-c2nc3cnccn3c2NC2CCCC2)cc1 8.26%
Fc1ccc(-c2nc3cnccn3c2NC2CCCC2)cc1 3.13%
COc1cc(-c2nc3cnccn3c2Nc2ccc(C(C)C)cc2)ccc1O 9.43%
CC(=O)c1c(C)[nH]c(C(=O)OCc2c(F)cccc2Cl)c1C 20.8%
CN(C)C(=O)c1cn(-c2ccccc2)nc1-c1cc2ccccc2o1 0.09%
CCCC1CCC(c2ccc(/C(N)=N/O)cc2)CC1 (centres undefined) 4.39%
CC(=O)NC(N1CCCCC1)C(F)(F)C(F)(F)C(F)(F)C(F)F (centres undefined) -2.22%
Cc1c(Cl)cccc1NC(=S)N(CCCN1CCOCC1)Cc1cccs1 3.79%
Clc1ccc(-c2nc3ncccn3c2Nc2ccc3c(c2)OCO3)cc1 7.55%
Oc1ccc(-c2nc3ncccn3c2Nc2ccc3c(c2)OCCO3)cc1 13.3%
CC(C)OC(=O)/C(=C/c1ccc2c(c1)c1ccccc1n2C)NC(=O)c1ccccc1 3.18%
COc1ccc2c(c1)-c1nc(/N=C/c3ccc(O)cc3)sc1CC2 15.8%
COc1ccc2c(c1)-c1nc(/N=C/c3c(O)ccc4ccccc34)sc1CC2 23.1%
Cn1nc(-c2ccccc2)cc1NC(=O)C1CCCCC1 5.74%
Nc1ccc(C(=O)c2cccs2)cc1 6.86%
Cc1ccc(C(=O)c2cc(C)sc2N)cc1 19.1%
CSC1=NSC2=NC(=O)/C(=C/c3coc4ccccc4c3=O)C(=N)N12 12.2%
N=C1/C(=C\c2coc3ccccc3c2=O)C(=O)N=C2SC=CN12 34.7%
CC(C)CSC1=NSC2=NC(=O)/C(=C\c3coc4ccccc4c3=O)C(=N)N12 13.7%
CSC1=NSC2=NC(=O)/C(=C/c3coc4ccc(O)cc4c3=O)C(=N)N12 17.7%
N=C1/C(=C/c2coc3ccccc3c2=O)C(=O)N=C2SC(c3ccco3)=NN12 51.6%
CCSC1=NSC2=NC(=O)/C(=C\c3coc4ccccc4c3=O)C(=N)N12 28.2%
COc1ccccc1N1CCN(C(=O)c2oc3ccc(F)cc3c2C)CC1 -1.49%
O=C(CC(Sc1ccc(Br)cc1)C(=O)O)c1ccc(F)cc1 (centres undefined) 7.72%
Cc1ccc(SC(CC(=O)c2ccc(C)cc2)C(=O)O)cc1 (centres undefined) 19.4%
CN1C(=O)C2C(c3ccc(N(C)C)cc3)NN(Cc3ccccc3)C2C1=O (centres undefined) 19.9%
COc1ccc(C2=NN(Cc3ccccc3)C3C(=O)NC(=O)C23)cc1 (centres undefined) 4.68%
CCOC(=O)N1CCN(c2cc(=O)n(-c3ccc(OC)cc3)c(=O)[nH]2)CC1 -2.27%
Cc1ccccc1CNC(=O)Cn1ccc2cc(S(=O)(=O)N3CCCCCC3)ccc21 5.82%
O=C(COC(=O)c1ccc(CO)cc1)Nc1ccc(OC(F)F)cc1 -2.98%
Cc1nnc(NC(=O)CCS(=O)(=O)c2ccccc2)s1 19.4%
Nc1ccc2c(c1)nc(Cc1ccccc1)n2CCO 32.4%
Cn1c(CO)nc2cc(N)ccc21 24.9%
